The OligoGym collection

What follows are sequences tested against TRMT1 (assay: pooled miR-30 sensor sort-seq; sequence = guide strand). Conditions: shRNA.
Note: reference of the scale not given here.

Row | Sequence | sensor-assay potency score (higher = more potent)
1 | TCGGTGACTGTCGTCTCCTGGA | -1.21
2 | TCTCCTGGAACCTTGATCTGGA | -0.0549
3 | TAGTCTCTGATAGTCGCTCCCG | -0.643
4 | TTGCGTGTCCTTCTCTCCTGGA | -0.847
5 | TAGAAGTCAGCGCTGATGCTGA | -0.13
6 | TCATTGAGCTGGACATTCCGGC | 0.0258
7 | TAGTACAGAGGCACGTCCGGGA | -0.101
8 | TCTCTGATAGTCGCTCCCGTTT | -1.66
9 | TTGTTCTGAAGCAGCCTGCGTC | -0.663
10 | TTGAGCTGGACATTCCGGCGTA | 0.567

Each sequence was assayed against TRO in the same assay as above. Conditions: shRNA.

Row | Sequence | sensor-assay potency score (higher = more potent)
11 | TTGGGTGTGTCCTTGGTCGTTC | 0.127
12 | TACACCACTAAAGCCAGCCGTG | -1.01
13 | TAGTGCTCAGTGTACCACCAAA | -1.66
14 | TTAGTAATAGTCTTTATAGGGG | -0.72
15 | TTTCATCTTGCTAGTCTCGTGG | 0.184
16 | TAGTATTAGATGCACTGCCAAA | -1.27
17 | TTGAGTGCACTGCCAAAGCTGA | -0.944
18 | TTGATGGGGATCTTTGTCTGGT | -0.592
19 | TTGAGCACACTGCCAAAGCTGG | -0.914
20 | TAAAATGGCCACATCTCGCGGT | 0.238
21 | TTGGTCAGCATTTGGAGTCTGG | 0.322
22 | TTCATCTTGCTAGTCTCGTGGT | 0.132

Each sequence was assayed against TRPC4 in the same assay as above. Conditions: shRNA.

Row | Sequence | sensor-assay potency score (higher = more potent)
23 | TTGAATGGACACACTCTCTTTC | -0.228
24 | TATACTAGAGTCCTCTTCTTTT | -1.18
25 | TATTGTTCCAAAACTTTCTGGC | 0.627
26 | TAACACACATTGTTCACTGAGA | -0.436
27 | TATGAGACTATTGTCATCTCGG | 0.182
28 | TATTTCTCTCAAGTGGTCCTGC | 0.27
29 | TAGATGTTGAGTCTGGAGCGTG | -0.516
30 | TTTGGTATTATAGGAACCGTGT | -0.294
31 | TTGAGTAGAACAACCAGAGAGA | -0.452
32 | TTGACGAGCAACTTCTTCTGAA | 0.0812
33 | TTCTCTGGAACTTCTCGTCTGA | -0.126
34 | TTCTTTTGCATGTTTCTCCTTT | 0.299

Each sequence was assayed against TRPM3 in the same assay as above. Conditions: shRNA.

Row | Sequence | sensor-assay potency score (higher = more potent)
35 | TTGTCTTTCATATTGACCGAAT | -0.665
36 | TTGTACAATTCCTCTAGTCTGG | -0.181
37 | TAAAATGCTCTTTCTATCCAGG | -0.366
38 | TTGTCTTCGAAGTTTCACCTCT | 0.148
39 | TTTCTCATTCTGAAGCACGGAG | -0.126
40 | TTGTTCTTGAACTCCAAGCTGA | -0.171
